A word on the inhibition: it is the change of the read-out against control, counted positive when it falls.

About 1,100 (0.33%) of roughly 330,000 compounds were called active. Many of the other results were omitted from the sample, so actives are more common in it than they were. A number with no mark means an inactive call. Cut-off read from the data, not from the text of the source: active = inhibition above about 35%; inactive = the rest.

The nature of the assay: inhibitors of PMA/ionomycin-induced NF-kB reporter, 697 cells, primary screen, B-cell NF-kB inhibitor project, cell-based, luminescence, uHTS (AID 435022). To be noted: 697 B-cell NF-kB luciferase reporter, 16 h, at 4 µM, active compounds read high. In general terms: A reporter such as luciferase makes a cellular process visible.
`O=c1oc(-c2ccccc2NS(=O)(=O)c2ccc(Cl)cc2)nc2ccccc12`: the inhibition was 6.5%. Under `CN1CC(c2ccccc2)C2(COc3ccccc3C2=O)C12C(=O)Nc1ccccc12` (configuration not stated) stands 11.7%; under `CCCCn1c(N)c(N(CCC(C)C)C(=O)COC(=O)c2ccc(CC)cc2)c(=O)[nH]c1=O`, -5.34%. Consider `COc1ccc(OCC(=O)N2CCN(C(=O)c3cccs3)CC2)cc1`, for which the inhibition is 26.7%. Then `Cc1nc2ccccc2c(=O)n1-c1ccc(NS(=O)(=O)c2ccc(F)cc2F)cc1`, with 1.55%. Then `COc1ccc(C(=O)NC2CCCc3c2cnn3-c2cccc(C)c2C)c(OC)n1` (configuration not stated), with -399%. Under `CCOc1ccc(C(=O)Nc2cc(Cl)ccc2-n2cncn2)cc1OC` stands 14%; under `CCc1ccc(CNC(=O)CCc2nc(-c3cccs3)no2)cc1`, -6.74%; under `CCOc1cc(C(=O)N2CCc3cc(OC)c(OC)cc3C2)ccc1OC(F)F`, 39.7% (active).

On to `CC(=O)Nc1nc(C)c(Cc2ccccc2)c(=O)[nH]1`, for which the inhibition was 16.1%. As for `N=c1n(CCc2ccccc2)c2ccccc2n1Cc1ccccc1F`, the inhibition is -56.4%.

Consider `Cn1nc(C(F)(F)F)cc1-c1ccc(/C=C(\C#N)C(=O)c2cccc(C(F)(F)F)c2)s1`, for which the inhibition was -34.9%. Then `OCCCNc1nccc(-c2cc(Nc3cccc(Cl)c3)ncn2)n1`, with 67.2% (active). On to `CC(=O)c1c(C)[nH]c(C(=O)COC(=O)c2cccc(S(=O)(=O)N(C)c3ccccc3)c2)c1C`, for which the inhibition was -50%. For the compound `CCOc1ccccc1C1CC(c2ccc(Cl)cc2)Nc2nc(N)nn21` (configuration not stated), the inhibition is -1.91%. Then `C/C(=N\Nc1nc(N2CCOCC2)nc(N2CCOCC2)n1)c1ccc([N+](=O)[O-])cc1`, with 5.8%; and `COc1ccc(S(=O)(=O)N2CCN(C(=O)c3cccs3)CC2)cc1OC`, with 10.3%; and `CCCNC(=O)c1ccc(N2CCC3(CC2)CC(c2cccc(Br)c2)=NO3)c(NC(=O)c2ccco2)c1`, with 35.6% (active).

For the compound `Cn1nccc1C(=O)NC1CCCc2c1cnn2-c1ccc(F)cc1F` (configuration not stated), the inhibition is 36.2% (active). Then `O=C(CCCC(=O)N1CCN(c2cccc(Cl)c2)CC1)c1ccccc1`, with 5.77%. With `CN(C)c1ccc(-n2cccc2/C=N/n2cnnc2)cc1`, the inhibition is -4.94%. Under `O=C(O)C1=C[C@H](c2cccs2)C[C@H](OCCCCO)O1` stands 27.6%; under `CN(C)S(=O)(=O)c1ccc(N2CCCC2)c(C(=O)Nc2ccc(Br)cc2F)c1`, 9.57%; under `CCc1ccnc(NC(=O)Nc2ccc(OCc3ccccc3)cc2)c1`, 6.55%. For the compound `COc1ccc2[nH]c(C(=O)N/N=C/c3cc(OC)c(OC)c(OC)c3)cc2c1`, the inhibition is -5.61%.

On to `CCCc1nc2c(C)cc(-c3nc4ccccc4n3C)cc2n1Cc1ccc(-c2ccccc2C(=O)O)cc1`, for which the inhibition was 44.7% (active). Take `O=C(OCCO)c1cc(Cl)c(C(=O)OCCO)cc1Cl`: the inhibition was 19.5%. Then `Cc1ccccc1Cn1c2ccccc2c2cnn(CC(=O)NCc3ccco3)c(=O)c21`, with -4.9%; and `CC(NC(=S)Nc1ccc(OC(F)F)cc1)c1ccc(F)cc1` (configuration not stated), with 2.48%. Take `O=C(NOCc1ccccc1)c1cccc([N+](=O)[O-])c1`: the inhibition is -12.3%.

With `O=C(COC(=O)c1ccc([N+](=O)[O-])cc1Cl)NC(=O)c1ccccc1`, the inhibition is -5.46%. On to `O=C(O)CCn1c(Cc2ccccc2)nc2ccccc21`, for which the inhibition is 5.45%. Under `COc1ccc(C(=O)n2nc(C)c(Br)c2C)cc1OC` stands -0.0717%; under `CCOC(=O)N1CCN(S(=O)(=O)c2ccc(-n3cnnn3)cc2)CC1`, -11.9%; under `CCOC(=O)C1C(=O)NCC1c1ccccc1` (configuration not stated), 12.8%. Under `S=C(c1ccc(-c2ccccc2)o1)N1CCCCC1` stands -134%.

Turning to `O=C(O)COc1ccc(-c2nccc(-c3cccs3)n2)cc1`, the inhibition was 73.8% (active).

As to `COc1ccc(CNC(=O)CNC(=O)c2sc3ccccc3c2Cl)cc1OC`, the inhibition is 35% (active). Then `Cc1onc(-c2c(F)cccc2Cl)c1C(=O)OCC(=O)N1C(C)CCCC1C` (configuration not stated), with -2.55%; and `Cc1ccc(NC(=O)CSc2nnc(CNC(=O)c3ccccc3F)o2)cc1`, with 0.808%; and `COC(=O)c1c(NC(=O)COC(=O)[C@@H](NS(=O)(=O)c2ccccc2)C(C)C)sc2c1CCC2`, with 10.3%. Then `NC(=O)C1CCN(C(=O)CC2C(=O)NCCN2Cc2cccc(Oc3ccccc3)c2)CC1` (configuration not stated), with -2.05%; and `COc1ccc(CNC(=O)[C@@H]2CC=C[C@@H]3CCN(C4CC4)C(=O)[C@@H]32)cc1`, with 37.2% (active).

As to `Clc1ccc(C[n+]2cc(-c3ccccc3)n3c2CCC3)cc1`, the inhibition is -17.7%. Under `COC(=O)c1ccc(C2C3=C(Nc4nnnn42)c2ccccc2OC3)cc1` (configuration not stated) stands 3.54%. Under `COc1ccc(C(=O)n2nc(-c3ccc(Cl)cc3)nc2N)cc1OC` stands 39.3% (active); under `CN1CCN(CCCCOc2ccccc2-c2ccccc2)CC1`, -15%; under `Cc1ccc(NC(=O)c2cc([N+](=O)[O-])ccc2Cl)c(O)c1`, 38.8% (active). Under `COc1ccc(NC(=O)CSc2nc(SC)ns2)c(OC)c1` stands -40%; under `O=C(Nc1ccccc1N1CCN(C(=O)c2ccccc2)CC1)c1ccco1`, 6.77%. Consider `CSc1ncccc1C(=O)OCc1ccc(Br)cc1`, for which the inhibition was 5.14%.

For `CCOc1ccc(/C=C2\SC(=S)N(NC(=O)c3ccncc3)C2=O)cc1OC`, the inhibition was -7.88%. On to `O=C(CN1C(=O)c2ccccc2S1(=O)=O)N1CCc2ccccc21`, for which the inhibition is 62.7% (active).

As to `Cc1oc2c(C)c3oc(=O)c(CC(=O)N[C@@H](CC(C)C)C(=O)N[C@@H](Cc4ccccc4)C(=O)O)c(C)c3cc2c1C`, the inhibition was 22.3%. With `CCCn1c(=NC(C)=O)c(C(=O)OCC)cc2c(=O)n3ccccc3nc21`, the inhibition is 4.14%. Then `Cc1ccccc1-c1cc(C(=O)NCc2cccs2)n(CC2CC(c3cccnc3)=NO2)n1` (configuration not stated), with -9.9%. On to `C/C=C(/C)C(=O)OC1Cc2c(ccc3ccc(=O)oc23)OC1(C)C` (configuration not stated), for which the inhibition was 47.2% (active). Under `Cc1ccc(C)c(OCC(=O)NNC(=O)C2CCC2)c1` stands 0.932%; under `Cc1cccc(C(=O)Nc2ccc(C(=O)/C=C/c3cccs3)cc2)c1`, 6.21%. With `O=C(Nc1ccc(C(F)(F)F)cc1)c1cccc(-n2cnnn2)c1`, the inhibition was -26.7%. For the compound `C=CCC[C@@H](Cc1ccc(F)cc1)C(=O)O[C@H](CNC(=O)[C@H](CC=C)CC(=O)N(CCO)Cc1ccccc1)c1ccccc1`, the inhibition was 1.62%. Regarding `O=Cc1c(NCCCN2CCCC2=O)c2ccccc2[nH]c1=O`, the inhibition was 4.36%. Under `O=C1Nc2ccc(Br)cc2/C1=N/N=C/C1=C(N2CCOCC2)C(=C\c2ccccc2)/CC1` stands 13.3%; under `O=C1/C(=C/c2ccc(F)cc2)SC(=S)N1CCCC(=O)N1CCCCC1CCO` (configuration not stated), -3.3%; under `Cc1cc(C)nc(N2CCC(C(=O)Nc3ccc4c(c3)OCCO4)CC2)n1`, -5.99%. Under `O=C(C1CCCN(S(=O)(=O)c2ccc([N+](=O)[O-])cc2)C1)N1CCCCC1` (configuration not stated) stands -4.88%; under `CCN(CCCNC(=O)c1ccc2c(c1)NC(=O)CN2C)c1cccc(C)c1`, -19.3%. Under `Cn1nccc1C(=O)NC1CCCc2c1cnn2-c1ccccc1F` (configuration not stated) stands 62.7% (active).

`CCOc1ccc(C(=O)CCC(=O)NC2=NCCS2)cc1`: the inhibition is 21.2%. Then `O=C(Nc1ccc2c(c1)OCO2)c1ccc(N2C(=O)c3ccccc3C2=O)cc1`, with -7.07%. Then `CC12CN3CCN(CC(C3)/C1=N\NC(=O)c1ccccc1N)C2`, with -5.67%; and `CCOC(=O)C1CCN(C(=O)C2(NC(=O)Nc3cccc(F)c3)CCCCC2)CC1`, with 14%. Under `Cc1cc(C(=O)CSc2nc(N)cc(=O)[nH]2)c(C)n1-c1cccc(F)c1` stands -32.2%; under `CCNC(=O)CCc1nc(-c2ccc(C(C)(C)C)cc2)no1`, 87.2% (active). For the compound `CC1(C)Oc2ccc3ccc(=O)oc3c2/C(=N/O)C1=O`, the inhibition was -15.2%. Turning to `COc1ccc(C(=O)CSc2n[nH]c(N)n2)cc1`, the inhibition was 4.97%. Take `CCOC(=O)c1c(C)n(C)c2ccc(OC)c(NS(=O)(=O)CC)c12`: the inhibition was -4.31%. Under `COc1ccc(CNC(=O)C2CCN(S(C)(=O)=O)CC2)cc1` stands 3.89%; under `Cn1c(=O)c2c(nc(N3CCCCCC3)n2CC(O)COc2ccc(Cl)cc2)n(C)c1=O` (configuration not stated), -3.4%; under `O=c1[nH]c(-c2ccccc2)c(-c2ccccc2)[nH]1`, 35.4% (active). Then `COC(=O)c1ccccc1NC(=O)C1CC(=O)N(c2ccc(OC)cc2)C1` (configuration not stated), with 2.44%; and `O=C(O)c1ccc(COc2c(F)c(F)cc(F)c2F)o1`, with 4.23%; and `O=C(Nc1cccnc1)c1cc([N+](=O)[O-])ccc1Cl`, with 12.2%.

Take `Cn1c(CCCOc2ccc(Cl)cc2Cl)n[nH]c1=S`: the inhibition was -42.5%.

In the case of `COc1cc(NC(=O)C2CC(c3ccccc3O)=NO2)c(OC)cc1Cl` (configuration not stated), the inhibition was 10.9%. Consider `CNC(=O)c1csc(Cc2c(Cl)sc3ccc(Cl)cc23)n1`, for which the inhibition is -20.2%. For the compound `CCOC(=O)CSC1=N/C(=C/c2ccc(-n3cncn3)cc2)C(=O)N1C(C)=O`, the inhibition is 6.08%. As to `O=C(CNC(=O)Cc1ccccc1)NCC(=O)OCC(=O)c1ccccc1Cl`, the inhibition is 12.5%.

In the case of `CC1(C)Oc2ccc3ccc(=O)oc3c2/C(=C/NCCO)C1=O`, the inhibition is 5.05%. With `c1ccc(Cc2cc[n+](Cc3ccccc3)cc2)cc1`, the inhibition is -7.68%.

In the case of `CCCNC(=O)c1ccc(N2CCC3(CC2)CC(c2ccc(Cl)cc2)=NO3)c([N+](=O)[O-])c1`, the inhibition is -1.96%. With `CCOc1ccc(C(C)NC(=O)CN2C(=O)NC3(CCCCC3)C2=O)cc1OCC` (configuration not stated), the inhibition was -6.42%.

(Values after PubChem BioAssay AID435022 (Sanford-Burnham Center for Chemical Genomics, 2010).)
